Outcome data for 26 compounds are collected here from PubChem BioAssay AID720697 (Broad Institute, 2013).

Measured potencies and affinities stand elsewhere. Results filed as inconclusive are left out. Active and inactive are the calls of the source.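 How the source made its calls: active means signal loss with fitted half-maximal concentration at or below twice the top valid tested dose in every test run; inconclusive means runs disagree, flat 30 to 70% signal loss, or poor fit; inactive means all runs flat, opposite direction, or potency beyond limit.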

A short description of the experiment: general mammalian cell viability loss – inhibitor set, cherry-pick, set 2, cytotoxicity control for miR-122 modulator project, dose response (AID 720697). To be noted: HEK293T viability, CellTiter-Glo luminescence, 48 h; series mostly up to 26 µM.
On to `C/C=C/c1ccc([C@@H]2[C@@H](CO)N(S(C)(=O)=O)[C@H]2CN(C)C(=O)CC)cc1`, for which the compound was classed as inactive. Under `C/C=C/c1ccc([C@@H]2[C@H](CO)N[C@H]2CN(CC)C(=O)CN2CCOCC2)cc1` stands “inactive”. Consider `C[C@@H]1CN([C@@H](C)CO)S(=O)(=O)c2ccc(C3=CCCC3)cc2O[C@@H]1CN(C)C(=O)c1ccc(F)cc1`, for which the result was inactive. Consider `C/C=C/c1ccc([C@@H]2[C@@H](CO)N(C(=O)Cc3cccnc3)[C@H]2CNC(C)=O)cc1`, for which the result was inactive. Under `C[C@@H]1CN([C@H](C)CO)S(=O)(=O)c2ccc(C3=CCCC3)cc2O[C@@H]1CN(C)C(=O)c1ccc(F)cc1` stands “inactive”.

Take `CNC(=O)C[C@@H]1CC[C@@H]2[C@@H](COc3ccc(NC(=O)Nc4ccccc4OC)cc3C(=O)N2C)O1`: the outcome was inactive.

Turning to `CC(=O)N1[C@H](CO)[C@@H](c2ccccc2)[C@H]1CN(C)C(=O)CN1CCOCC1`, the compound was called inactive.

Consider `O=C(Cc1cccnc1)N1[C@@H](CO)[C@@H]2c3ccccc3NC[C@@H]21`, for which the outcome was inactive. Consider `Nc1ccc(Oc2ccc(Br)cc2)cc1`, for which the compound was called inactive.

For the compound `O=C(C1CCCCC1)N1C[C@@H]2[C@H](c3ccccc31)[C@H](CO)N2Cc1ccccc1Cl`, the compound was classed as inactive. For the compound `COCCN(C[C@H]1[C@H](c2ccccc2)[C@@H](CO)N1C(=O)C1CCC1)C(C)=O`, the compound was classed as inactive. Take `COC(=O)c1nn(-c2ccccc2)c(Sc2ccc(Cl)cc2)c1/C=N/O`: the compound was classed as inactive. Consider `CNC(=O)C[C@@H]1CC[C@@H]2[C@@H](COc3ccc(NC(=O)c4ccccc4F)cc3C(=O)N2C)O1`, for which the outcome was inactive. As for `COc1nnc(-c2ccc(N3CCOCC3)c(NC(=O)c3ccccc3)c2)c2ccccc12`, the entry is “inactive”; as for `O=C(c1cccnc1)N1C[C@H]2[C@@H](c3ccccc31)[C@H](CO)N2C(=O)Nc1ccccc1`, “inactive”. Under `CCN(C[C@@H]1[C@@H](c2ccc(C3=CCCCC3)cc2)[C@@H](CO)N1CC1CC1)C(C)=O` stands “inactive”; under `O=C(Nc1ccccc1)N1CCCCN2[C@@H](CO)[C@H](c3ccc(C4=CCCCC4)cc3)[C@@H]2C1`, “inactive”; under `CC(=O)Nc1ccc(S(=O)(=O)Nc2ccc(S(=O)(=O)Nc3nc(C)cc(C)n3)cc2)cc1`, “inactive”. Under `CC(C)C(=O)Nc1ccc2c(c1)C(=O)N(C)[C@@H]1CC[C@H](CC(=O)NCC3CC3)O[C@H]1CO2` stands “inactive”; under `CN1C(=O)c2cc(NC(=O)c3ccc(C(F)(F)F)cc3)ccc2OC[C@H]2O[C@H](CC(=O)NCc3ccc4c(c3)OCO4)CC[C@@H]21`, “inactive”; under `CCS(=O)(=O)Nc1ccc2c(c1)C(=O)N(C)C[C@@H](OC)[C@H](C)CN(CC1CCCC1)[C@H](C)CO2`, “inactive”. Turning to `CC(=O)c1ccc(Nc2nc3ccc(C)cc3n3cnnc23)cc1`, the call was inactive.

As for `Cc1cccc(NC(=O)Nc2ccc3c(c2)C(=O)N(C)[C@@H]2CC[C@@H](CC(=O)NCc4ccccc4Cl)O[C@H]2CO3)c1`, the compound was called inactive. As to `CCOc1ccc(CCNC(=O)C2CCN(S(=O)(=O)N3CCC(C)CC3)CC2)cc1OCC`, the result was inactive. Turning to `CCCC(=O)Nc1ccc2c(c1)C(=O)N(C)[C@@H]1CC[C@H](CC(=O)NCCN3CCCCC3)O[C@H]1CO2`, the outcome was inactive.

Regarding `CCCNC(=O)Nc1ccc2c(c1)C(=O)N(C)[C@H]1CC[C@@H](CC(=O)NCC3CCCCC3)O[C@@H]1CO2`, the call was inactive.
